An excerpt weighted towards active compounds, which were near 3.8% of everything screened.
Ecoli rRNA inh – inhibitors of bacterial rRNA selective over humanized ribosomes; E. coli WT GFP vs humanized-ribosome RFP mutants, fluorescence, 24 h; active compounds read low; DMSO median 0, no signal -100; GFP signal change (wild-type ribosome), % (no concentration beside the values); 350,000 tested, 1.6% active;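 active = significant combined selectivity score with lowered wild-type GFP, culture density cut under 30%, mutant RFP and density less affected; inactive = any of these conditions unmet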
ADAM10 inh – inhibits human ADAM10; inhibition, % at 7 µM; 370,000 tested, 0.62% active; AID 720582; recombinant ADAM10, EDANS/DABCYL FRET peptide cleavage, 3 h;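 active = inhibition above a per-campaign cutoff equal to the mean of compounds falling between control-based bounds plus 3 SD, cut at about 20% in these data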;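 note: 0% = DMSO wells while the 100% control is not disclosed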
ADAM17 inh – inhibitors of human ADAM17 | P78536 | 370,000 tested, 0.83% active | recombinant ADAM17, EDANS/DABCYL FRET peptide cleavage | inhibition, % at 6.95 µM | AID 720648;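 active = inhibition above the mean of compounds lying between control limits plus 3 SD, set per campaign, cut at about 8.5% in these data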;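 note: 0% = DMSO-only wells as the low control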
KLK7 zymogen act – proKLK7 (human) activation, primary screen | P49862 | purified proKLK7, EDANS-DABCYL substrate fluorescence; 100% is mature enzyme control, 0% vehicle | activation, % at 7 µM | 370,000 tested, 0.9% active;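 active = activation above the mean of all tested compounds plus 3 SD, computed per campaign excluding outliers beyond control limits, cut at about 13% in these data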
Target sequence (P49862 whole entry, looked up): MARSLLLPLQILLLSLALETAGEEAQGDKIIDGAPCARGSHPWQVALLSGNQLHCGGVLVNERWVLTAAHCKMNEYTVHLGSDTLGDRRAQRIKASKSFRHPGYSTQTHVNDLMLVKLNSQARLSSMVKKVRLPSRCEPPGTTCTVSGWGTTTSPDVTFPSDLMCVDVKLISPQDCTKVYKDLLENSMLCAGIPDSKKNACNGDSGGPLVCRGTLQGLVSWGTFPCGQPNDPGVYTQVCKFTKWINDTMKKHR
FGF22 binding – FGF22 (human) thermal shift binding. Q9HCT0. recombinant FGF22 thermal shift, SYPRO orange fluorescence; percent of sucrose octasulfate shift, DMSO zero. activity (Tm shift, normalised), % at 9.99 µM. 340,000 tested, 1.5% active;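 active = mean Tm shift, scaled 0 neutral to 100 positive control, at about 1.3% or above, every replicate too, limit read from the data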
Target sequence (Q9HCT0 whole entry, looked up): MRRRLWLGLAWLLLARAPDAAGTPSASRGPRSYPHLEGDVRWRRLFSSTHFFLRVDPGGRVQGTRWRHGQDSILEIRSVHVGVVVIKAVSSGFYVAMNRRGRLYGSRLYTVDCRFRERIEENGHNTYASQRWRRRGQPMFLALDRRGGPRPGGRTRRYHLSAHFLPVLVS
* = called active by the depositor.

Screening N#C/C(=C\Nc1ccc(Cl)cn1)S(=O)(=O)c1ccccn1 returned Ecoli rRNA inh 16, ADAM10 inh -4, ADAM17 inh -1, KLK7 zymogen act 0 and FGF22 binding 0.
For CC(C)c1cn(CC[C@H]2CC[C@@H](NC(=O)C3CC3)[C@@H](CO)O2)nn1 the results were Ecoli rRNA inh 0 and FGF22 binding 0.
`O=S(=O)(c1cccs1)N1CCN(c2ccc(Cl)cc2)CC1` gave Ecoli rRNA inh 12, ADAM10 inh -9, ADAM17 inh -1, KLK7 zymogen act 1 and FGF22 binding 0.
For CSc1nc2ccccc2n1Cc1cccc([N+](=O)[O-])c1 the results were Ecoli rRNA inh -2, ADAM10 inh 11, ADAM17 inh -1, KLK7 zymogen act -1 and FGF22 binding 44*.
O=C(NN1C(=O)/C(=C/c2ccc(O)c([N+](=O)[O-])c2)SC1=S)c1ccccc1Cl was read as Ecoli rRNA inh -22*, ADAM10 inh 5, ADAM17 inh 1 and KLK7 zymogen act 0.
For COc1cc(CCN(C(C)=O)C2C(=O)Nc3ccccc3N=C2c2ccc3c(c2)OCO3)cc(OC)c1 (centres undefined) the results were Ecoli rRNA inh -6, ADAM10 inh -9, ADAM17 inh -5, KLK7 zymogen act 0 and FGF22 binding 0.
O=C(C1CC1)N1CCCCN2[C@H](CO)[C@@H](c3ccc(C#CC4(O)CCCC4)cc3)[C@H]2C1 was read as FGF22 binding 0.
Oc1ccc(/C=N/Nc2ccc3ccccc3c2)c(O)c1 was read as Ecoli rRNA inh -32*, ADAM10 inh -18, ADAM17 inh -8, KLK7 zymogen act -2 and FGF22 binding 0.
`CCCCn1c(=NC(=O)c2cccnc2)c(C(=O)OCC)cc2c(=O)n3ccccc3nc21` gave ADAM10 inh inactive, ADAM17 inh -224 and KLK7 zymogen act 4.
For Cc1c(O)c(=O)n(-c2ccccc2)n1C the results were Ecoli rRNA inh -16*, ADAM10 inh 0, ADAM17 inh -3, KLK7 zymogen act 0 and FGF22 binding 0.
For CC1=C(C#N)C(c2ccc(O)cc2)C2=C(CC(C)(C)CC2=O)N1 (centres undefined) the results were ADAM10 inh -181, ADAM17 inh -61 and KLK7 zymogen act 5.
`CNC[C@@H]1Oc2ccc(NS(=O)(=O)c3c(C)noc3C)cc2CC(=O)N([C@@H](C)CO)C[C@H]1C` gave Ecoli rRNA inh 1 and FGF22 binding 0.
For COc1ccc(C[C@@H]2CCn3cc(nn3)COCCNC2=O)cc1 the results were Ecoli rRNA inh 2.
`C[C@H](NC(=O)C[C@@H]1CC[C@@H](NC(=O)C2CCOCC2)[C@H](CO)O1)c1ccccc1` gave Ecoli rRNA inh 1 and FGF22 binding 0.
CCCc1cc(-n2cnc3ccccc32)n2c(nc3ccccc32)c1C#N was read as ADAM10 inh -21, ADAM17 inh -5 and KLK7 zymogen act -1.
For C[C@@H]1CN([C@@H](C)CO)C(=O)Cc2cc(NC(=O)Nc3ccccc3)ccc2O[C@@H]1CN(C)C(=O)Nc1cccc2ccccc12 the results were Ecoli rRNA inh 3 and FGF22 binding 0.
`COc1cc(C(=O)Nc2ccc3ccccc3c2)cc(OC)c1OC` gave Ecoli rRNA inh -25*, ADAM10 inh -5, ADAM17 inh -4, KLK7 zymogen act 0 and FGF22 binding 0.
CC(C)=CCC/C(C)=C/CNC(=O)C[C@H]1C[C@H](C(=O)N(C(C)C)C(C)C)[C@@]2(C)c3[nH]c4cc(-c5ccco5)ccc4c3CCN2C1=O was read as ADAM10 inh -360, ADAM17 inh -114, KLK7 zymogen act -4 and FGF22 binding 0.
COCC(=O)Nc1ccc2c(c1)C(=O)N(C)[C@H]1CC[C@@H](CC(=O)NCc3ccccc3)O[C@@H]1CO2 was read as Ecoli rRNA inh 4 and FGF22 binding 0.
Screening CC(CCc1ccccc1)NC(=O)CCC(=O)N1CCC(C(=O)O)CC1 (centres undefined) returned Ecoli rRNA inh 14, ADAM10 inh 12, ADAM17 inh 1, KLK7 zymogen act 0 and FGF22 binding 0.
`O=C(Nc1cc(Cl)ccc1-n1cncn1)c1ccc(F)c(S(=O)(=O)N2CCOCC2)c1` gave Ecoli rRNA inh 7, ADAM10 inh -2, ADAM17 inh -5, KLK7 zymogen act 0 and FGF22 binding 0.
For Cc1ccc(Nc2nc3ccccc3s2)cc1 the results were ADAM10 inh 8, ADAM17 inh 5, KLK7 zymogen act 0 and FGF22 binding 1.5*.
`C[C@H](CO)N1C[C@H](C)[C@@H](CN(C)C(=O)c2ccccc2)OCCCC[C@H](C)Oc2ccc(NC(=O)NC3CCCCC3)cc2C1=O` gave Ecoli rRNA inh -4 and FGF22 binding 0.
For COc1cccc(-c2cc(C(=O)NC3CC3)c3ccccc3n2)c1 the results were Ecoli rRNA inh 0, ADAM10 inh -4, ADAM17 inh 2, KLK7 zymogen act 0 and FGF22 binding 0.
Screening COC(=O)[C@]12C[C@H](CC(=O)NCc3ccc(OC)c(OC)c3)C(=O)N(Cc3ccccc3)C1=C[C@H](C1CCCC1)O[C@@H]2C returned Ecoli rRNA inh -12, ADAM10 inh -2, ADAM17 inh 1, KLK7 zymogen act 1 and FGF22 binding 0.
Screening CCOC(=O)c1ccc(NC(=O)N2CCN(C(=O)C3CCCO3)CC2)cc1 (centres undefined) returned ADAM10 inh -6, ADAM17 inh -2, KLK7 zymogen act -1 and FGF22 binding 43*.
Screening O=C(CCl)Nc1cn(-c2ccccc2)nc1-c1ccccc1 returned Ecoli rRNA inh -27*, ADAM10 inh -10, ADAM17 inh -2, KLK7 zymogen act -1 and FGF22 binding 43*.
For CCN1[C@@H]2c3ccc(-c4ccccc4OC)c(=O)n3C[C@@H]2[C@@H](CO)[C@@H]1C(=O)NCCCN(C)C the results were Ecoli rRNA inh 4.
Cc1ccc(CNc2cc(C(=O)O)ccc2Cl)s1 was read as Ecoli rRNA inh -33*, ADAM10 inh -8, ADAM17 inh -5, KLK7 zymogen act 0 and FGF22 binding 0.
Screening C[C@H](CO)N1C[C@H](C)[C@@H](CN(C)C(=O)Nc2cccc3ccccc23)Oc2ccc(NC(=O)Cc3ccccc3)cc2CC1=O returned Ecoli rRNA inh 1 and FGF22 binding 1.6*.
O=C(NCCCn1ccnc1)/C(=C/c1ccco1)NC(=O)c1cccs1 was read as Ecoli rRNA inh 15, ADAM10 inh 0, ADAM17 inh -1, KLK7 zymogen act 0 and FGF22 binding 1.4*.
Screening C[C@@H]1CN([C@H](C)CO)C(=O)CCCn2cc(nn2)CO[C@@H]1CN(C)S(=O)(=O)c1ccc(Cl)cc1 returned Ecoli rRNA inh -1 and FGF22 binding 0.
Screening CC(=O)Nc1ccc(NC(=O)c2ccc(C)c(S(=O)(=O)Nc3cccc(C)c3)c2)cc1 returned Ecoli rRNA inh -27*, ADAM10 inh 3, ADAM17 inh 0, KLK7 zymogen act 0 and FGF22 binding 0.
